Several values for one entry are separate records, joined by “and”; a condition that tells them apart may be missing. Equal values may be shown once. A number with no mark means an inactive call. Records with an inconclusive call do not appear. Activity calls are given as the source filed them. Calls follow the shape of the full dose curve.
Molecular target: Acetylcholinesterase (Homo sapiens) (UniProt P22303)
Assay: Acetylcholinesterase (AChE) small molecule antagonists: colormetric cell-based qHTS assay (AID 1347395); also: nearly all actives have a fitted effect of over 30% in size
Details: SH-SY5Y cells AChE activity, colorimetric (Ellman); series mostly up to 115 µM; activity, negative = inhibition: at the top concentration
Method in brief: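 Colorimetric readout: DTNB quantifies thiocholine from acetylthiocholine hydrolysed by endogenous AChE of SH-SY5Y cells (2,000/well, plated overnight). Compound pretreatment 30 min, substrate incubation 90 min, both 37 C.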
% is scaled to controls: 0 for no effect and ±100 for the full control effect; potency is read from the fitted curve at half-maximal effect.

Chain of Acetylcholinesterase (Homo sapiens) (P22303 whole entry, looked up): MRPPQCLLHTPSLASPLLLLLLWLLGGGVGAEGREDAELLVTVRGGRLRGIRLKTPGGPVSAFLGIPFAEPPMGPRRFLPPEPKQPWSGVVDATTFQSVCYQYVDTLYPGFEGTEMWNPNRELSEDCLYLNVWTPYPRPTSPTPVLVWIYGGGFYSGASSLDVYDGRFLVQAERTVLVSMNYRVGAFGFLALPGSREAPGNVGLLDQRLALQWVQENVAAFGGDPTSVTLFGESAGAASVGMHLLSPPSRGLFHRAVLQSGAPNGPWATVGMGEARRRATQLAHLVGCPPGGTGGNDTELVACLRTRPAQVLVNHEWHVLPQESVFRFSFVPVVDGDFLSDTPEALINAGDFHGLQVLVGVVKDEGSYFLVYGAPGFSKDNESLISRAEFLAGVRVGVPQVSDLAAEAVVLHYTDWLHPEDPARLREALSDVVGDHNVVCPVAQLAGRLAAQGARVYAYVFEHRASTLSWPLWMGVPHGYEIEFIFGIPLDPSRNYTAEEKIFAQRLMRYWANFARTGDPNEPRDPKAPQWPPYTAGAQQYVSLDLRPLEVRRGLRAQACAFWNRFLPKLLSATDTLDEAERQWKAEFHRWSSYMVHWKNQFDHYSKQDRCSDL

SMILES | activity, negative = inhibition | Potency
CCN(CCC#N)c1ccc(N=Nc2ccc([N+](=O)[O-])cc2)cc1 | 2.87% | 
CCn1ccc(NS(=O)(=O)c2ccc(N)cc2)nc1=O | 1.5% [at 52.9 µM] | 
c1cnc2cc3c(cc2n1)C1CNCC3C1 | -2.61% [at 52.9 µM] | 
CCC(C)(C)C1CCCCC1OC(C)=O (stereo not given) | 3.14% | 
Cc1c(C(C)C)c(=O)n(-c2ccccc2)n1C | 1.58% [at 52.9 µM] | 
Oc1ccccc1Cc1ccccc1O | -0.815% | 
Nc1ccncc1N | -3.87% [at 52.9 µM] | 
CCCCCC1Nc2cc(C(F)(F)F)c(S(N)(=O)=O)cc2S(=O)(=O)N1 (stereo not given) |  | 15.5 µM (active)
O=C1O[C@H](CO)[C@@H](O)[C@H](O)[C@H]1O |  | inactive
CC/C(=C(\c1ccc(O)cc1)c1ccc(OCCN(C)C)cc1)c1ccccc1 |  | 44.9 µM (active)
COc1ccccc1Oc1c(NS(=O)(=O)c2ccc(C(C)(C)C)cc2)nc(-c2ncccn2)nc1OCCO | 0.264% [at 52.9 µM] | 
CC(C)=CCCC(C)CCO (stereo not given) |  | inactive
OCCCc1ccccc1 |  | inactive
O=c1oc2cc(O)ccc2c2oc3cc(O)ccc3c12 | 2.05% | 
CCCCCCCCCCCCOC(=O)c1cc(O)c(O)c(O)c1 |  | inactive
O=C(Cl)c1c(Cl)c(Cl)c(C(=O)Cl)c(Cl)c1Cl |  | inactive
CC1(C)O[C@@H]2C[C@H]3[C@@H]4C[C@H](F)C5=CC(=O)CC[C@]5(C)[C@H]4[C@@H](O)C[C@]3(C)[C@]2(C(=O)CO)O1 |  | inactive
C[C@]12CC[C@@H]3c4ccc(O)cc4C[C@@H](CCCCCCCCCS(=O)CCCC(F)(F)C(F)(F)F)[C@H]3[C@@H]1CC[C@@H]2O (stereo not given in full) |  | inactive
Fc1ccccc1 | 6.36% | 
O=Nc1ccc(NO)cc1 | 16.6% | 

SMILES | activity, negative = inhibition | Potency
Nc1ccn([C@H]2CC[C@@H](CO)O2)c(=O)n1 |  | inactive
CC(=O)OCCC(C)C |  | inactive
O=[N+]([O-])c1cc(N(CCO)CCO)ccc1NCCO |  | inactive
CC(C)[C@H]1CC[C@@H](C)CC1=O | -3.26% | 
CCO/C([O-])=N/c1c[n+](N2CCOCC2)no1 | 0.584% [at 52.9 µM] | 
CN(C)CCCNCCCN(C)C | -5.48% | 
CCOC(=O)O[C@]1(C(=O)OCCl)CC[C@H]2[C@@H]3CCC4=CC(=O)C=C[C@]4(C)[C@H]3[C@@H](O)C[C@@]21C | 0.121% [at 52.9 µM] | 
COc1ccc(Nc2ccccc2)c(C)c1 |  | inactive
COc1nccnc1CC(C)C | -1.27% | 
Cc1ccc2c(Cl)cc(Cl)c(O)c2n1 | -0.757% [at 52.9 µM] | 
CCCCCCCC(=O)OCC(O)CO (stereo not given) |  | inactive
Oc1cccc2cc3cccc(O)c3c(O)c12 | -15.1% | 
O=S(=O)(O)CCO | -2.86% | 
O=S(=O)(Oc1ccc(Cl)cc1)c1ccccc1 | -2.84% | 
OCC1CCCO1 (stereo not given) |  | inactive
CC(=O)c1ccc([N+](=O)[O-])cc1 | -0.102% | 
CCCCC(CC)COS(=O)(=O)O (stereo not given) | -1.31% | 
CCOc1ccc2nc(S(N)(=O)=O)sc2c1 | 3.26% [at 52.9 µM] | 
O=C(CCNNC(=O)c1ccncc1)NCc1ccccc1 | 4.54% [at 52.9 µM] | 
Cc1ccc(OC(=O)CC(C)C)cc1 | -0.603% | 

Molecular target: Acetylcholinesterase (Homo sapiens) (UniProt P22303)
Assay: Acetylcholinesterase (AChE) small molecule antagonists: enzyme-based qHTS assay (AID 1347397); also: nearly all actives have a fitted effect of over 55% in size
Details: Potency: AChE enzyme activity inhibition; outcome: AChE enzyme activity inhibition; series mostly up to 115 µM; activity change, negative = inhibition: at the top concentration
Method in brief: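 Absorbance-based detection of thiocholine with DTNB served as the read-out. Recombinant human AChE was exposed to compound for 30 min at RT before a 10 min RT incubation with acetylthiocholine.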

SMILES | activity change, negative = inhibition | Potency
CCN(CCC#N)c1ccc(N=Nc2ccc([N+](=O)[O-])cc2)cc1 | -1.92% | 
CCn1ccc(NS(=O)(=O)c2ccc(N)cc2)nc1=O | -0.226% [at 53 µM] | 
c1cnc2cc3c(cc2n1)C1CNCC3C1 | 0.825% [at 53 µM] | 
CCC(C)(C)C1CCCCC1OC(C)=O (stereo not given) | -0.387% | 
Cc1c(C(C)C)c(=O)n(-c2ccccc2)n1C | 0.415% [at 53 µM] | 
Oc1ccccc1Cc1ccccc1O | -1.38% | 
Nc1ccncc1N | -0.453% [at 53 µM] | 
CCCCCC1Nc2cc(C(F)(F)F)c(S(N)(=O)=O)cc2S(=O)(=O)N1 (stereo not given) |  | 21.9 µM (active)
O=C1O[C@H](CO)[C@@H](O)[C@H](O)[C@H]1O |  | inactive
CC/C(=C(\c1ccc(O)cc1)c1ccc(OCCN(C)C)cc1)c1ccccc1 |  | 79.9 µM (active)
COc1ccccc1Oc1c(NS(=O)(=O)c2ccc(C(C)(C)C)cc2)nc(-c2ncccn2)nc1OCCO | 0.554% [at 53 µM] | 
CC(C)=CCCC(C)CCO (stereo not given) |  | inactive
OCCCc1ccccc1 |  | inactive
O=c1oc2cc(O)ccc2c2oc3cc(O)ccc3c12 | 1.64% | 
CCCCCCCCCCCCOC(=O)c1cc(O)c(O)c(O)c1 |  | 35.4 µM (active) and 39.9 µM (active)
O=C(Cl)c1c(Cl)c(Cl)c(C(=O)Cl)c(Cl)c1Cl |  | inactive
CC1(C)O[C@@H]2C[C@H]3[C@@H]4C[C@H](F)C5=CC(=O)CC[C@]5(C)[C@H]4[C@@H](O)C[C@]3(C)[C@]2(C(=O)CO)O1 |  | inactive
C[C@]12CC[C@@H]3c4ccc(O)cc4C[C@@H](CCCCCCCCCS(=O)CCCC(F)(F)C(F)(F)F)[C@H]3[C@@H]1CC[C@@H]2O (stereo not given in full) |  | inactive
Fc1ccccc1 | 1.48% | 
O=Nc1ccc(NO)cc1 | 7.2% | 

SMILES | activity change, negative = inhibition | Potency
Nc1ccn([C@H]2CC[C@@H](CO)O2)c(=O)n1 |  | inactive
CC(=O)OCCC(C)C |  | inactive
O=[N+]([O-])c1cc(N(CCO)CCO)ccc1NCCO |  | inactive
CC(C)[C@H]1CC[C@@H](C)CC1=O | 0.258% | 
CCO/C([O-])=N/c1c[n+](N2CCOCC2)no1 | 1.97% [at 53 µM] | 
CN(C)CCCNCCCN(C)C | -0.258% | 
CCOC(=O)O[C@]1(C(=O)OCCl)CC[C@H]2[C@@H]3CCC4=CC(=O)C=C[C@]4(C)[C@H]3[C@@H](O)C[C@@]21C | 2.56% [at 53 µM] | 
COc1ccc(Nc2ccccc2)c(C)c1 |  | inactive
COc1nccnc1CC(C)C | 0.285% | 
Cc1ccc2c(Cl)cc(Cl)c(O)c2n1 | -0.945% [at 53 µM] | 
CCCCCCCC(=O)OCC(O)CO (stereo not given) |  | inactive
Oc1cccc2cc3cccc(O)c3c(O)c12 | 0% | 
O=S(=O)(O)CCO | 0.273% | 
O=S(=O)(Oc1ccc(Cl)cc1)c1ccccc1 | 0.614% | 
OCC1CCCO1 (stereo not given) |  | inactive
CC(=O)c1ccc([N+](=O)[O-])cc1 | 2.73% | 
CCCCC(CC)COS(=O)(=O)O (stereo not given) | -1.65% | 
CCOc1ccc2nc(S(N)(=O)=O)sc2c1 | 2.15% [at 53 µM] | 
O=C(CCNNC(=O)c1ccncc1)NCc1ccccc1 | 0.689% [at 53 µM] | 
Cc1ccc(OC(=O)CC(C)C)cc1 | 0.344% | 

Reference: PubChem BioAssay (Tox21)
